Abeta yeast res: A-beta toxicity reversal in yeast; yeast expressing A-beta42, growth rescue, OD600, 48 h; response scale: 0% DMSO, 100% iron-clioquinol control; Potency, µM (top dose mostly 46.1 µM), most hits filed as activators; 0.063% of 410,000 active; further: nearly all actives have a fitted effect of over 55% in size
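Yeast A-beta toxicity model in growth medium with pinned compounds, 48 h at 30 C; growth read as absorbance at 600 nm. Normalized to FeCl3/clioquinol equimolar mix (positive) and DMSO (negative).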
FUS suppressor: FUS proteinopathy suppression in yeast | AID 1347120 | Potency, µM (series often up to 76.6 µM), usual class: activators | 0.24% of 390,000 active | S. cerevisiae FUS-expressing, growth rescue, OD600, 24 h;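 further: plate controls were DMSO vehicle for no effect and reference control for full effect; nearly all actives have a fitted effect of over 55% in size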
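Yeast FUS proteinopathy model; galactose-induced FUS (2%), starting OD 0.005. Cpds in dilution series, 24hr, 30C, 99% humidity. Abs 600 nm growth. Pos ctrl CP55940 (top 92uM final); neg ctrl DMSO.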
aSyn rescue: inhibitors of alpha-synuclein toxicity in yeast; Yeast expressing alpha-synuclein, growth rescue, BacTiter-Glo, 24 h; Potency, µM (series often up to 46.1 µM), for the others: at the highest dose growth rescue (activation), actives largely listed as activators; 0.14% of 370,000 active; AID 652106; further: % of control where 0% means no effect; nearly all actives have a fitted effect of over 65% in size
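Screening used galactose-induced yeast with toxic alpha-synuclein levels, exposed to compound for 24 hr at 30 deg C. Cell growth, read with BacTiter-Glo luminescence, gave the measured signal.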
TDP-43 yeast inh: inhibitors of TDP-43 toxicity in yeast | AID 652104 | TDP-43 expressing yeast growth rescue, BacTiter-Glo, 24 h | Potency, µM (series often up to 46.1 µM), inactives show at the highest dose growth rescue (activation), actives largely listed as activators | 1.8% of 410,000 active; further: % of control where 0% means no effect; nearly all actives have a fitted effect of over 50% in size
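Yeast cells expressing TDP-43 under galactose induction are exposed to compounds for 24 hr at 30 deg C. BacTiter-Glo luminescence measures growth, so protective compounds score as activators.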
Active calls of the source: *; i = inactive; ? = inconclusive; . = not tested or not shown; [ ] = dose if it differs, or a comment. An excerpt weighted towards active compounds, which were near 2.1% of everything screened. The call rests on the fitted dose curve; in most records, active means well fitted curve in the direction sought with a large enough effect; inconclusive means small, poorly fitted or top-dose-only effect, or another doubt; inactive means no such curve, though single readings can be large; an effect the other way counts as inactive or inconclusive. Potency means the concentration at half of the fitted maximal effect.

SMILES	Abeta yeast res	FUS suppressor	aSyn rescue	TDP-43 yeast inh
COc1ccc(NC(=O)CCc2c(C)nn(-c3ccc(N4CCOCC4)nn3)c2C)cc1Cl	i	i	.	?
O=C(Nc1ccccc1)N1CCC(c2ccccc2)C1 (stereo not drawn)	i	i	-5%	28%
COc1ccc(OC)c(NS(=O)(=O)c2ccc(-c3cc(C)no3)s2)c1	i	i	.	16µM*
CCNc1nc(Cl)nc(NC2CCCCC2)n1	i	i	-8%	13µM*
CCN1C(=O)C(CC(=O)Nc2ccccc2Cl)N(NC(=O)c2cccc(F)c2)C1=S (stereo not drawn)	i	.	15%	6.3µM*
Cc1cc(-c2nc3ccccc3s2)ccc1N	i	.	-17%	18µM*
Cc1ccccc1C(=O)OCC(=O)NCC1COc2ccccc2O1 (stereo not drawn)	i	.	14%	14µM*
CCC(=O)Nc1cc(C(=O)OC(C(=O)c2ccc(C)c(C)c2)c2ccccc2)ccc1C (stereo not drawn)	i	10µM*	-1%	0%
Cc1ccc(-n2c(CCC(=O)O)ccc2-c2cccs2)cc1C	i	i	5%	12%
CCOc1ccc(C(=O)NCCc2sc(-c3ccc(C)cc3)nc2C)cc1	i	i	.	?
C[C@H](CO)N1C[C@H](C)[C@@H](CN(C)S(=O)(=O)c2ccccc2)OCc2cn(nn2)CCCC1=O	i	i	-20%	-13%
COC(=O)c1cc(-c2ccc(-c3ccccc3)c(F)c2)c(=O)n2c1CCC2	.	i	.	.
Cc1ccc2[nH]c3c(Cl)ncnc3c2c1	i	i	13%	7%
COC(=O)c1cccc(NC(=O)c2cccc([N+](=O)[O-])c2)c1	i	i	0%	13µM*
CN(C)N(C(=O)c1cc(-c2cccs2)nn1-c1ccccc1)C1CCS(=O)(=O)C1 (stereo not drawn)	i	i	-1%	-9%
O/N=C/c1ccn(-c2ccc(Br)cc2)c1	i	i	-6%	14µM*
Cc1ccc(-c2[nH]ncc2CN2CCN(C(=O)c3cccs3)CC2)cc1C	i	.	-4%	-5%
Cc1nc(C)c(-c2ccc(SCc3ccccc3C)nn2)s1	i	i	1%	16µM*
N#Cc1cn(-c2ccccc2)nc1-c1ccco1	i	i	.	8.9µM*
Cc1nc2ccc(NS(=O)(=O)c3c(F)cc(F)cc3Br)cc2s1	i	i	?	16µM*
COc1ccc(Oc2nc(-c3cccnc3)nc3ccccc23)cc1	i	i	2%	2%
COc1cc(OC)c(NC(=O)Nc2c(C)n(C)n(-c3ccccc3)c2=O)cc1Cl	i	i	.	13%
COc1ccc2c(c1)[nH]c1c(Cl)ncnc12	i	i	?	11µM*
COc1ccc(-c2nc(Cn3c(SCc4ccc(F)cc4)nc4cccnc43)c(C)o2)cc1	i	i	.	25%
CC(Sc1nnnn1-c1ccccc1)C(=O)Nc1ccc(N2CCN(C)CC2)cc1 (stereo not drawn)	i	i	0%	7%
SMILES	Abeta yeast res	FUS suppressor	aSyn rescue	TDP-43 yeast inh
CN=C(Nc1cccc(Cl)c1)SC1CC(=O)N(c2ccc(OC)cc2)C1=O (stereo not drawn)	8.9µM*	i	?	29%[9.22 µM]
CCCCCn1c(=O)c2ccccc2n2c(=S)[nH]nc12	i	i	9%	11µM*
Cc1nc(N2CCN(C(=O)COc3ccccc3)CC2)c2c(C)c(C)sc2n1	i	i	-2%	16µM*
COc1ccc(N=C2SC(CC(=O)Nc3ccccc3)C(=O)N2CCc2ccccn2)cc1 (stereo not drawn)	i	.	-2%	21%
CC(C)(C)c1ccc(S(=O)(=O)/C=C/C#N)cc1	.	.	-94%	.
CC(=O)NCC1COc2ccccc2O1 (stereo not drawn)	i	i	4%	18%
O=C(C[n+]1ccccc1)Nc1ccccc1[N+](=O)[O-]	i	i	-3%	-5%
COc1ccc(-c2noc(-c3ccc(NCc4ccccc4OC)c([N+](=O)[O-])c3)n2)cc1	i	i	.	17%
Cc1cc(C)nc(NS(=O)(=O)c2ccc(NC(=O)COc3ccc(C(C)(C)C)cc3)cc2)n1	i	28µM*	.	0%
CC(C)(C)OC(=O)N1CCc2onc(-c3ccc(Br)cc3)c2C1=O	i	i	-1%	?
COc1cccc(CNC(=O)c2nn(C)c3c2CSc2ccccc2-3)c1	i	?	.	18µM*
Nc1nc(Cl)nc2c1ncn2[C@@H]1O[C@H](COP(=O)(O)OP(=O)(O)OP(=O)(O)O)[C@@H](O)[C@H]1O	.	.	21µM*	.
O=S(=O)(NCCc1ccccc1)c1ccc(Br)s1	i	i	5%	?
Cc1ccc(S(=O)(=O)N2CCC(C(=O)Nc3ccc(N4CCOCC4)cc3)CC2)cc1C	i	i	6%	13%
CSCCC(NC(=O)c1ccco1)C(=O)N1CCN(C(c2ccccc2)c2ccccc2)CC1 (stereo not drawn)	i	i	9%	-26%
CCOc1cc(CNC(=O)c2ccc3c(c2)nc2n3CCCCC2)ccc1OC	i	i	.	2%
Cc1ccc(/C=N/n2cc(-c3ccccc3)[nH]c2=S)s1	4.5µM*	i	-2%	25%
O=C(Oc1ccc(Br)cc1C(=S)N1CCCC1)c1ccccc1F	i	.	5%	16µM*
O=C(CSc1nnc(-c2ccccn2)n1-c1ccccc1)Nc1ccc(OCc2ccccc2)cc1	.	i	.	.
CCOC(=O)c1nc(Nc2ccc(Cl)cc2)c2c(C)noc2n1	i	i	.	?
O=C(Nc1cccc(C(F)(F)F)c1)c1csc(-c2ccncc2)n1	i	i	-4%	-8%
O=C(c1cc(-c2cccs2)on1)N1CCN(c2ccc(F)cc2)CC1	i	i	7%	4%
CC1Oc2ccccc2N(CC(=O)c2cccc(Cl)c2)C1=O (stereo not drawn)	i	i	15%	16µM*
CCc1nnc(NC(=O)c2ccc3ccccc3n2)s1	i	i	6%	32µM*
O=C(Nc1ccccc1Cl)c1cc(C2CCCN(C(=O)C3CCCCC3)C2)on1 (stereo not drawn)	i	i	14%	16µM*
SMILES	Abeta yeast res	FUS suppressor	aSyn rescue	TDP-43 yeast inh
Cc1ccc2onc(CC(=O)N3CCN(c4ccc(F)cc4)CC3)c2c1	i	i	.	13µM*
O=C(Nc1ccc2c(c1)OCO2)c1cc(C2CCCN(C(=O)C3CCCCC3)C2)on1 (stereo not drawn)	i	i	3%	35µM*
Cc1ccc(C)c(OCCC(=O)Nc2ccc3c(c2)OCO3)c1	i	.	-8%	11µM*
FC(F)(F)c1ccccc1C1=CC(c2ccccc2)n2ncnc2N1 (stereo not drawn)	i	i	-1%	18µM*
COc1ccc(OC)c(-c2noc(N3CCN(c4ccc(Cl)cc4)CC3)n2)c1	i	i	.	11µM*
O=C1NC(Cc2ccccc2)C(=O)N1Cc1ccccc1 (stereo not drawn)	i	i	-4%	9%
